The text below walks through data of PubChem BioAssay AID1159606 (Sanford-Burnham Center for Chemical Genomics, 2016).

SMILES strings stand for the structures. “And” between values parts separate entries of the source, which are not always exact repeats. Equal entries are not always repeated. About 7,300 (2%) of roughly 360,000 compounds were called active. The list comes from a sample in which actives are over-represented; it also holds similar structures and randomly drawn compounds. A number with no mark means an inactive call. Cut-off read from the data, not from the text of the source: active = inhibition above about 50%; inactive = the rest.

Usually inhibition stands for the relative decrease from the control value, in per cent.

This assay in a line: blockers of TWEAK-induced Fn14 reporter activity – luciferase reporter cells, uHTS, primary screen (AID 1159606). The settings on record: TWEAK-stimulated Fn14 reporter cells, luciferase luminescence, 8 h; at 10 µM; hits give high values. Background: Reporter assays use an easily measured gene product as a stand-in for the process of interest.
For `CN(C(=O)c1cccc(OC2CCN(S(=O)(=O)N(C)C)CC2)c1)C1CCOC1` (stereo unspecified), the inhibition is -26.3%.
Consider `CCCCCCCCN1C(=O)[C@H](CC(=O)NCc2cccc3ccccc23)C[C@@]2(C(=O)OC)CCCCC=C12`, for which the inhibition is -1.79%.
With `CCCc1cc(C(=O)Nc2ccc(C(=O)OC)cc2)cs1` the figure was -11.7%; with `COc1cc(C(=O)OCC(=O)N(CC(C)C)C2CCS(=O)(=O)C2)ccc1OCC(C)C` (stereo unspecified), -5.97%; with `COc1ccc(/C=C/C(=O)Nc2ccc(C)cc2)cc1S(=O)(=O)N1CCOCC1`, -4.91%.
With `Cc1csc(SCC(=O)Nc2ccc(C)c(S(=O)(=O)N(C)C)c2)n1` the figure was -4.8%; with `O=C(Nc1nccs1)C1CCN(S(=O)(=O)c2ccc(Cl)c(C(F)(F)F)c2)CC1`, 73.5% (active).
With `CC(=O)C1=C(C)NC(C)=C(C(C)=O)C1c1cn(-c2ccccc2)nc1-c1cccs1`, the inhibition is -6.98%.
For `COc1ccc(/C(O)=C2/C(=O)C(=O)N(c3nc(C)c(C)s3)C2c2ccco2)cc1` (stereo unspecified), the inhibition was 15.4%.
For `O=C(Nc1ccc2c(c1)OCCO2)C1c2ccccc2OCC(=O)N1Cc1ccccn1` (stereo unspecified), the inhibition is -0.53%.
Take `O=C(c1ccc(C(F)(F)F)cc1)N1CCC(=O)N([C@H](COCc2ccccc2)Cc2ccccc2)CC1`: the inhibition was 13.8%.
With `COc1ccc(-c2csc(Nc3ccccn3)n2)cc1` the figure was 68.4% (active).
With `O=S(=O)(Cc1ccc(Cl)cc1Cl)c1ccc(Cl)cc1` the figure was 12.1%.
With `Cc1cccnc1CCNC(=O)C1CCC(=O)N(Cc2cccc(F)c2)C1` (stereo unspecified) the figure was -10.1%.
`Cc1ccccc1CC1(CO)CCCN(Cc2ccc3c(c2)OCCO3)C1` (stereo unspecified): the inhibition is 6.31%.
With `COCc1c(N)c(C)nc(Cl)c1C#N` the figure was 12.4%; with `CCN(CC)P(=O)(/C(Cl)=C\Nc1c(C)n(C)n(-c2ccccc2)c1=O)N(CC)CC`, -1.25%.
For `Cc1ccc(Sc2ccc(NC(=O)c3ccc(F)cc3)cc2C#N)cc1`, the inhibition was -7.53%.
With `CC(NC(=O)CCC(=O)N1CCN(S(=O)(=O)c2ccc(Cl)cc2)CC1)c1ccccc1` (stereo unspecified) the figure was 4.74%; with `COc1ccc(CC(=O)Nc2nc(-c3ccc(F)c(F)c3)cs2)cc1OC`, 59% (active); with `COc1ccc(N(C)C(=O)CCS(=O)(=O)c2cccc3nsnc23)cc1`, 36.5%.
With `COc1ccccc1C(=O)N(C1=NC(C)CS1)c1ccc(Cl)cc1` (stereo unspecified) the figure was 10.7%.
`Cc1ccc(C2=NN(C(=O)COc3ncnc4ccccc34)C(c3ccco3)C2)cc1` (stereo unspecified): the inhibition was -54.3%.
In the case of `CCCCNc1c(-c2ccc(OC)c(Sc3ccc(OC)cc3)c2)nc2ccc(Cl)cn12`, the inhibition was 5.14%.
With `CC1(C)SC2C(NC(=O)COc3ccccc3)C(=O)N2C1C(=O)O` (stereo unspecified) the figure was 1.61% and -29.2%.
For the molecule `COc1cccc(-n2c(SCC(=O)NC3CCS(=O)(=O)C3)nc3ccccc3c2=O)c1` (stereo unspecified), the inhibition was 6.23%.
With `Cc1cc(C)cc(OCC(=O)O/N=C(\N)Cc2ccc([N+](=O)[O-])cc2)c1`, the inhibition is -9.61%.
With `O=C(C1CCC1)N1CCN(S(=O)(=O)c2ccc([N+](=O)[O-])cc2)CC1` the figure was 4.46%; with `CCN1C(=O)N[C@@H](c2ccccc2)[C@H](C(C)=O)[C@H]1C`, -0.1%.
With `CN(C)c1ccnc2sc3c(=O)n(Cc4ccccc4)cnc3c12` the figure was 69.3% (active); with `COC(=O)c1ccccc1NC(=O)CSc1n[nH]c(-c2ccncc2)n1`, -4.67%; with `COc1ccc(C=C(C#N)C#N)c(CSc2ccccn2)c1`, 9.11%.
With `COC(=O)c1cc(NC2c3ccccc3C(=O)N2c2ccc(Cl)cn2)cc(C(=O)OC)c1` (stereo unspecified), the inhibition was -15.2%.
Consider `CCC(=O)N1Cc2cc(C(=O)NCc3cccc(F)c3)nc(-c3cccc(C4=CCCC4)c3)c2[C@H]1CCO`, for which the inhibition is -7.06%.
With `O=C(c1ccccc1)N1CCN(C(=O)c2cc3nc(-c4ccccc4)cc(C(F)(F)F)n3n2)CC1` the figure was 12%.
With `CCOC12CC(C)(C)CC(C)(CC3=C1C(=O)CC(C)(C)C3)C2` (stereo unspecified) the figure was 76.6% (active); with `CCN(CC)CCOc1ccc2c(c1)C(=NNC(=O)c1ccccn1)c1cc(OCCN(CC)CC)ccc1-2`, -85.7%; with `CCc1nc2ccccc2c(C(=O)NCc2ccc(OC)cc2)c1C`, -1.16%.
With `COCCNc1nc(NCc2ccc(NC(C)=O)cc2)c2sccc2n1` the figure was -3.75%; with `Cc1cc(=O)oc(C)c1C(=O)Nc1cnc2ccccc2c1`, 1.75%; with `CCOc1ccc(N2C(=O)CSC2=NC#N)cc1`, 11.8%.
As for `Cc1ccc(S(=O)(=O)C(C#N)c2nc3ccccc3nc2N2CCCC2)cc1C` (stereo unspecified), the inhibition is 12.6%.
With `N#Cc1ccc(-c2ccc3nccn3c2)cc1` the figure was -15.9%; with `Cc1ccc(NC(=O)Nc2nnc(-c3ccncc3)s2)cc1`, 54.9% (active).
In the case of `COc1ccc(C(=O)n2nc(-c3ccc(Cl)cc3)nc2N)cc1OC`, the inhibition was 64.1% (active).
`COc1cc(NC(=S)N2CCCC(C)C2)c(OC)cc1Cl` (stereo unspecified): the inhibition was 12.8%.
With `COc1cc(C(O)c2nc(-c3cnn(C)c3)cs2)ccc1F` (stereo unspecified) the figure was -2.28%; with `O=[N+]([O-])c1cc(Br)c(O)c(/C=N/Nc2nc3ccccc3s2)c1`, 75.7% (active); with `COCCNc1nc(Nc2ccccc2Cl)c2sc(-c3ccccc3)cc2n1`, -18.2%.
With `COc1cnc(SCc2ccc(Cl)c(Cl)c2)nc1Cl` the figure was -23.9%.
As for `COc1cccc(/C=C/C(=O)OCC(=O)N2CCCc3ccccc32)c1`, the inhibition was -1.49%.
With `CCCCc1cc(=O)oc2c(C)c(OCC(=O)N3CCC(C(N)=O)CC3)ccc12` the figure was -5.28%; with `O=C(Nc1ccc2c(c1)OCCO2)C(C1CC1)N1CCC(Cc2ccccc2)CC1` (stereo unspecified), -6.47%; with `COc1ccccc1C(=O)NC(=S)NC12CC3CC(CC(C3)C1)C2`, 0.54%.
With `Cc1cccc2sc(N(CCCN(C)C)C(=O)CCS(=O)(=O)c3ccccc3)nc12` the figure was 61.9% (active); with `CS(=O)(=O)N(C(=O)NC(=O)NC1CCS(=O)(=O)C1)C1CCCCC1` (stereo unspecified), 13.7%.
